Reference: PubChem BioAssay (NCI)
Compounds without any hit were thinned out: in the full panel of roughly 83,000, 20% have a hit.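 Method: cells in 96-well plates; compound added at one concentration; 48 h incubation; percent growth measured; values under 10 scored active.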 Calls of active or inactive are those of the source.

Assays:
Assay in all cases: NCI-60 one-dose screen, 48 h (100 = growth as untreated, 0 = no growth, -100 = all killed)
Conditions in all cases: 10 µM unless noted
[1] = system: SK-MEL-2 melanoma
[2] = system: EKVX NSCLC
[3] = system: SN12C renal
[4] = system: UO-31 renal
[5] = system: TK-10 renal
[6] = system: ACHN renal
[7] = system: CAKI-1 renal
[8] = system: A498 renal
[9] = system: CCRF-CEM leukemia
[10] = system: MOLT-4 leukemia

Measured: growth

COc1ccc(Nc2nnc(-c3c[nH]c4ccccc34)o2)cc1
active: [9] 7.79%
inactive: [1] 92% | [2] 68% | [3] 58.6% | [4] 62.6% | [5] 135% | [6] 89.6% | [7] 72.9% | [8] 130% | [10] 40.3%

Cc1cn(-c2cc(NC(=O)c3ccc(C)c(-n4cc(-c5cnc6cccnn56)nn4)c3)cc(C(F)(F)F)c2)cn1
inactive: [1] 64.9% | [2] 98.9% | [3] 85.9% | [4] 58.2% | [5] 111% | [6] 85.7% | [7] 94.7% | [8] 185% | [9] 54.6% | [10] 38.9%

O=C(CSc1nnc(-c2ccc(-c3nc4ccccc4[nH]3)cc2)o1)Nc1ccc(Br)cc1
active: [6] -60.9% | [10] 4.27%
inactive: [1] 41.4% | [2] 27.1% | [3] 21.9% | [4] 63.2% | [5] 56.7% | [7] 25.2% | [8] 109% | [9] 23%

S=C(Nc1ccccc1)Nc1ccc(OCc2nc3ccc(Cl)cc3[nH]2)cc1
inactive: [1] 91.4% | [2] 67.2% | [3] 78.8% | [4] 70.3% | [5] 114% | [6] 81.8% | [7] 84.1% | [8] 110% | [9] 54.2% | [10] 52.3%

O=S(=O)(c1nc(-c2ccc(Br)cc2)oc1-c1ccc(Cl)cc1)N1CCCC(O)C1 (stereo not given)
inactive: [1] 65.2% | [2] 50% | [4] 37.4% | [5] 102% | [6] 53.8% | [7] 71.1% | [8] 83.3% | [9] 48.1%
active: [3] -59.5% | [10] 6.98%

Nc1nn2c(-c3cc4ccccc4oc3=O)ccnc2c1N=Nc1ccccc1
inactive: [1] 97.4% | [2] 66.9% | [3] 48.6% | [4] 63.2% | [5] 103% | [6] 54.9% | [7] 81.8% | [8] 111% | [9] 101% | [10] 113%

O=C(CSc1nc2c(c(=O)[nH]1)CCCC2)Nc1ccccc1C(=O)O
inactive: [1] 98.9% | [2] 99.2% | [3] 93.3% | [4] 82.3% | [5] 106% | [6] 106% | [7] 89.5% | [8] 173% | [9] 101% | [10] 99.3%

Cc1cccc(-c2ccccc2Oc2ccc3nnc(Cl)n3n2)c1
inactive: [1] 105% | [2] 98.2% | [3] 101% | [4] 90.6% | [5] 103% | [6] 105% | [7] 92.2% | [8] 117% | [9] 103% | [10] 103%

N#C/C(=C/c1ccc([N+](=O)[O-])cc1)c1nnc(NC(=O)c2ccc(-n3c(=O)[nH]c4ccccc4c3=O)cc2)s1
inactive: [1] 103% | [2] 93.9% | [3] 94% | [4] 75.6% | [5] 108% | [6] 96.3% | [7] 92% | [8] 132% | [9] 97.8% | [10] 98.5%

Cc1nn(-c2ccccc2)c2nc(C)n(C(=O)N/N=C/c3ccccc3)c(=O)c12
inactive: [1] 105% | [2] 94.4% | [3] 97.9% | [4] 74.1% | [5] 123% | [6] 94.9% | [7] 76.9% | [8] 112% | [9] 96.3% | [10] 102%

O=C(NN1C(=O)/C(=C/C=C/c2ccc([N+](=O)[O-])o2)SC1=S)c1ccncc1
active: [1] -79.3% | [2] -92% | [3] -99.9% | [4] -97.2% | [5] -91% | [6] -100% | [7] -100% | [9] -43.9% | [10] -38.8%
inactive: [8] 18.9%

CCCCC[C@@H]1C/C=C(\C)[C@@H](O)C(C)(C)C(=O)[C@@H](C)/C=C(\C)[C@@H]2C[C@H](O)C[C@](O)(CC(=O)O1)O2
inactive: [2] 21.4% | [3] 76.8% | [4] 20.4% | [5] 55.1% | [6] 19.7% | [7] 47.1% | [8] 30% | [9] 28.9% | [10] 18.2%
active: [1] 9.84%

Cc1ccc(C(=O)Nc2ccc(-n3ccnc3)c(C(F)(F)F)c2)cc1C#Cc1cnc2cccnn12
inactive: [2] 27.5% | [3] 14.4% | [5] 23% | [6] 12.3% | [9] 22.9%
active: [1] -23.6% | [4] 5.87% | [7] -4.4% | [8] -6.46% | [10] -32.5%

O=C(OCCOCCO)N(c1cccc(Br)c1)c1nc(SCCN2CCOCC2)nc2c1cnn2CC(Cl)c1ccc(Br)cc1 (stereo not given)
inactive: [2] 26.6% | [3] 20.3% | [5] 40.5% | [7] 27.8% | [8] 45.5%
active: [1] -60.3% | [4] -3.09% | [6] 2.9% | [9] -18.4% | [10] -24.3%

COc1ccc(N=Nc2c(N)nn3c(-c4ccc5c(c4)C=S=C5)ccnc23)cc1
inactive: [1] 93.4% | [2] 33.9% | [3] 39% | [4] 16.4% | [5] 82.4% | [6] 31.6% | [7] 34% | [8] 144% | [9] 10.1% | [10] 32.9%

O=C(N/N=C/c1c[nH]c2ccccc12)Nc1ccccc1Cl
active: [2] 2.29% | [3] 0.991% | [8] -8.24% | [9] 9.84% | [10] 5.56%
inactive: [1] 13.9% | [4] 23.2% | [5] 34.2% | [6] 10.7% | [7] 16.1%

Cc1cc(C2(c3cc(C)c(OCC(O)CNc4c(C)n(C)n(-c5ccccc5)c4=O)cc3C(C)C)OC(=O)c3ccccc32)c(C(C)C)cc1OCC(O)CNc1c(C)n(C)n(-c2ccccc2)c1=O (stereo not given)
inactive: [2] 16.3% | [3] 26.6% | [4] 19.1% | [5] 24.8% | [6] 17.1% | [7] 21.9% | [8] 55.4% | [9] 12.3% | [10] 13.1%
active: [1] -5.35%

Nc1nnc(CS(=O)(=O)c2ccccc2)s1
inactive: [1] 113% | [2] 103% | [3] 106% | [4] 77.1% | [5] 98.7% | [6] 104% | [7] 88.8% | [8] 137% | [9] 102% | [10] 103%

Cn1cc(-c2cc3nc(-c4cn(C)c5ncc(Br)cc45)cc(N)n3n2)c2cc(F)ccc21
inactive: [1] 88.8% | [2] 49% | [3] 26.4% | [4] 20.3% | [5] 16% | [8] 125% | [10] 17.4%
active: [6] -7.44% | [7] -3.51% | [9] 5.26%

CCOc1ccccc1[C@H]1C(C(=O)c2ccc(Cl)cc2)C2(N[C@@H]1c1ccccc1)C(=O)Nc1ccc(Cl)cc12 (stereo not given in full)
inactive: [2] 21.5% | [4] 16.7% | [5] 61.4% | [6] 22.4% | [7] 18.5% | [8] 80.9% | [9] 26.2%
active: [1] -11.2% | [3] -57.3% | [10] -23.4%

Cc1ccc(-c2cc(-c3ccccc3)[nH]c(=O)c2C#N)cc1
inactive: [1] 95.5% | [2] 82.8% | [3] 86.5% | [4] 73.2% | [5] 95.1% | [6] 79.1% | [7] 81.9% | [8] 84.8% | [9] 76.7% | [10] 91.3%

CC(C)(C)OC(=O)N1CCC2(CC1)Oc1ccccc1[C@H]1CC(c3ccc(Br)cc3)=NN12
inactive: [1] 71.9% | [2] 56.6% | [3] 71.2% | [4] 43% | [5] 131% | [6] 60% | [7] 41.1% | [8] 98.7% | [9] 58.2% | [10] 47%

CCc1ccccc1NC(=O)N/C(N)=N/c1nc2ccccc2s1
inactive: [1] 10.6% | [2] 27.6% | [4] 34.7% | [5] 19.8% | [8] 60.3%
active: [3] 0.486% | [6] 1.6% | [7] 4.86% | [9] 4.47% | [10] 6.27%

CCOc1ccccc1NC(=O)N/C(N)=N/c1nc2ccccc2s1
active: [3] 8.49% | [9] 0.25% | [10] 7.53%
inactive: [1] 38.7% | [2] 42.9% | [4] 44.6% | [5] 63% | [6] 18.5% | [7] 17.8% | [8] 90.9%

CCOC(=O)c1ccc(NC(=S)NC(=O)c2ccc(NC(=O)C(C)C)cc2OC)cc1
active: [9] 9.79% | [10] -60.3%
inactive: [1] 48.5% | [2] 36.1% | [3] 73.8% | [4] 51.7% | [5] 85.7% | [6] 64.6% | [7] 53.7% | [8] 86.7%

O=C(Cc1c(-c2cccc([N+](=O)[O-])c2)n(-c2ncnc3c2c(-c2ccccc2)c(-c2ccccc2)n3Cc2ccccc2)[nH]c1=O)c1ccc(Cl)c(Cl)c1
inactive: [2] 11.1% | [3] 38.5% | [4] 39.8% | [5] 59% | [6] 40.4% | [7] 21.1% | [8] 70.3% | [9] 51.3% | [10] 41.9%
active: [1] 1.5%
